# Measured values: PubChem BioAssay AID686979 (National Center for Advancing Translational Sciences (NCATS), 2013)
# Screen size: about 420,000 compounds; about 50,000 (12%) were called active. Where a call stands in place of a potency, no number is given. Roughly 26% stayed inconclusive and do not appear here. Calls follow the shape of the dose curve; as a rule, active = well fitted inhibition curve with a large enough effect; inconclusive = small, poorly fitted or top-dose-only effect; inactive = flat fitted curve, though single readings scatter. The full list was thinned out, with actives kept by preference.
# Assay: qHTS for Inhibitors of human tyrosyl-DNA phosphodiesterase 1 (TDP1): qHTS in cells in presence of CPT; also: nearly all actives have a fitted effect of over 55% in size
# Conditions: chicken DT40 Tdp1-/-;hTDP1 cells + 20 nM CPT, ATP luminescence, 48 h; series mostly up to 46.2 µM
# Outline: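 Chicken DT40 Tdp1-/- cells stably complemented with human TDP1 were seeded at 400 cells/well in medium containing 20 nM camptothecin, exposed to pin-transferred compounds, and grown at 37 °C for at least 48 hr. Viability was read as ATP luminescence.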
# Potency is read from the fitted curve at half-maximal effect.
row,SMILES,Potency
1,CN(C)c1cccc(C(=O)N2CCC(n3nccc3NC(=O)C3CCOC3)CC2)c1 (centres undefined),inactive
2,COc1ccccc1-n1nnnc1S(=O)(=O)Cc1ccc(Cl)cc1,5.8 µM (active)
3,O=C(CN1C(=O)NC2(CCOc3ccccc32)C1=O)NCc1ccc(F)cc1 (centres undefined),inactive
4,COC1=CCC2([N+](=O)[O-])CN(CC(=O)O)CC1([N+](=O)[O-])C2 (centres undefined),inactive
5,O=S1(=O)CC(N2CCN(CCO)CC2)CN1Cc1cn(Cc2cccc(Cl)c2)nn1 (centres undefined),inactive
6,CN(Cc1cccnc1)C(=O)c1cc(COc2ccc3ncccc3c2)on1,4.61 µM (active)
7,COc1ccc(C(=O)CN(C(=O)c2ccc(Cl)cc2)N2C(=O)c3ccccc3C2=O)cc1,inactive
8,Cc1csc(=O)n1CCC(=O)OCC(=O)Nc1ccc(N2CCOCC2)cc1,inactive
9,CC(=O)c1ccccc1OCc1ccc(C(=O)c2ccccc2)cc1,16.4 µM (active)
10,Cc1ccc(NC(=O)COc2ccc(/C=N\NC(=O)c3cccnc3)cc2)cc1C,inactive
11,CNc1ccc(NC(C)=O)cc1[N+](=O)[O-],inactive
12,FC(F)(F)c1ccnc(Oc2ccc(C3=NCCS3)cc2)c1,inactive
13,Cc1ccc(S(=O)(=O)NCCC(=O)Nc2cccc(S(N)(=O)=O)c2)cc1C,inactive
14,Cc1nnc(SCC(=O)N2CCOCC2)[nH]c1=O,inactive
15,Cc1ccc(NC(=O)Cn2cnc3c(OCc4ccccc4)ncnc32)cc1C,inactive
16,Cc1cccc(C)c1N1CCN(S(=O)(=O)N2CCCCC2)CC1,inactive
17,COc1ccc(-c2cnc3c(c2)C(=O)N([C@H](C)CO)C[C@@H](C)[C@H](CN(C)Cc2ccccc2)O3)cc1,14.6 µM (active)
18,O=C(NCCc1nnc2ccc(SCC(=O)N3CCOCC3)nn12)c1ccccc1,inactive
19,Cc1ccccc1Nc1nc(N)nc(CSc2nnc3ccccn23)n1,inactive
20,CC(=O)Nc1cnc(-c2ccc(O)cc2C)cn1,9.2 µM (active)
21,Cc1ccc(-c2nn(-c3ccccc3)cc2C(=O)Nc2cccc(S(=O)(=O)N3CCOCC3)c2)cc1,inactive
22,CCOC(=O)c1cnc2[nH]c3ccccc3n2c1=O,inactive

row,SMILES,Potency
1,NC(=O)C1(Nc2ccc(-c3ccccc3)cc2)CCCC1,inactive
2,COC(=O)c1cccc(N(C(=O)CNC(=O)c2cccs2)C(C(=O)NCC2CCCO2)c2ccc(OC)c(OC)c2)c1 (centres undefined),inactive
3,CN(Cc1ccccc1)c1ccc(-c2nc(-c3ccccc3)no2)cc1[N+](=O)[O-],inactive
4,O=C(c1cc2ccccc2o1)N1CCN(c2cccc(C(F)(F)F)c2)CC1,inactive
5,O=C(O)c1ccc(NC(=O)c2ccc(COc3ccc(Cl)cc3)o2)cc1,inactive
6,C=CCC[C@H](Cc1ccc(F)cc1)C(=O)OC[C@@H](Cc1c[nH]c2ccccc12)NC(=O)[C@H](CC=C)CC(=O)N[C@H](CO)Cc1ccccc1,5.8 µM (active)
7,Cc1ccc(C(=O)N/C(=C\c2cccs2)C(=O)NCCc2ccccn2)cc1C,inactive
8,CCOc1ccc(N(CC(=O)NC2CCCCCC2)S(=O)(=O)c2c(C)[nH]c(=O)[nH]c2=O)cc1,inactive
9,O=C(Nc1ccccc1C(=O)N1CCCCCC1)c1ccccc1Cl,inactive
10,CC(=O)c1cccc(OCc2cc(C(=O)NC(C)Cc3cccnc3)no2)c1 (centres undefined),16.4 µM (active)
11,CC(C)[C@@H]1COC(c2cccc(C3=N[C@H](C(C)C)CO3)c2)=N1,20.6 µM (active)
12,COc1ccc(NC(=O)CNC(=O)Cn2ccc3ccccc3c2=O)c(OC)c1,inactive
13,Cc1nc(SCC(=O)N2CCN(c3ccccc3)CC2)[nH]c(=O)c1C,inactive
14,Clc1ccc(-c2nc3ccccn3c2CN2CCSCC2)cc1,29.1 µM (active)
15,Cc1ccc(S(=O)(=O)NCC(=O)N2CCN(c3ccccn3)CC2)cc1,inactive
16,Cc1c(Cc2ccccc2)c(=O)oc2cc(OCC(N)=O)ccc12,inactive
17,O=C(Nc1nnc(Cc2ccccc2)s1)c1cnccn1,inactive
18,CCN1CCN(C(=O)N[C@@H](C(=O)N[C@@H]2C(=O)N3C(C(=O)O)=C(CSc4nnnn4C)CS[C@H]23)c2ccc(O)cc2)C(=O)C1=O,inactive
19,CCCCc1cc(=O)oc2c(C)c(OCC(=O)N3CCC(C(N)=O)CC3)ccc12,inactive
20,CCC1C(=O)c2ccccc2N(C)C1=O (centres undefined),inactive
21,COc1c(N2CCN(C(=S)Nc3ccccc3F)C(C)C2)c(F)cc2c(=O)c(C(=O)O)cn(C3CC3)c12 (centres undefined),inactive
22,Cn1cnnc1SCC(=O)Nc1ccc(N2CCOCC2)cc1,inactive

row,SMILES,Potency
1,CCOC(=O)c1cnc(-c2ccccc2)nc1Oc1ccc(C)cc1,inactive
2,COc1ccc(-c2cc(C(=O)NCCCN3CCOCC3)no2)cc1,inactive
3,O=C1CCC(CCC(=O)N2CCCC(C(=O)c3ccc(Cl)cc3)C2)=NN1 (centres undefined),inactive
4,CC(NC(=O)COC(=O)CCC(=O)c1ccc(Cl)cc1)c1ccccc1 (centres undefined),inactive
5,Cc1nc2ccc(N)nc2nc1C,inactive
6,Cc1cccc(-c2noc(CCC(=O)NC3CCCC3)n2)c1,inactive
7,CCOC(=O)C1CCCN(C(=O)CSc2nnc3nc(C)cc(C)n23)C1 (centres undefined),25.9 µM (active)
8,COc1ccc(OCCCn2cccc2/C=C2/C(=N)N3OC(C)=CC3=NC2=O)cc1,18.4 µM (active)
9,CCOc1ccc(CC(=O)NCCc2csc3nc(-c4ccccc4F)nn23)cc1,inactive
10,C=CCOc1ccccc1CNn1c(C)n[nH]c1=S,inactive
11,COc1ccc(C2=NN(C(=O)c3ccccc3C(=O)O)C(c3ccccc3O)C2)cc1 (centres undefined),inactive
12,O=C(CCn1nnc2ccccc2c1=O)N[C@@H](Cc1c[nH]c2ccccc12)C(=O)O,inactive
13,CCOc1ccccc1NC(=O)C1=C(C)Nc2ncnn2C1c1ccc(NC(C)=O)cc1 (centres undefined),inactive
14,CC1(C)CC(=O)c2cnc3nc4ccccc4n3c2C1,inactive
15,Cc1ccc(CSCCNC(=O)CN(c2ccc(F)cc2)S(C)(=O)=O)cc1,inactive
16,Cc1[nH]c2ccccc2c1C(=O)C(=O)NCc1nnnn1-c1cccc(F)c1,inactive
17,CSc1ncnc2c1ncn2CCCNCC1CCCCC1,inactive
18,Cc1ccc(OCC(=O)Nc2ccc(NC(=O)c3cccs3)cc2)c(C)c1,inactive
19,CCOC(=O)c1c(C)oc2ccc(N(C(=O)c3ccncc3)S(=O)(=O)c3ccc(CC)cc3)cc12,5.8 µM (active)
20,FC(F)(F)c1nnc2sc(-c3ccco3)nn12,inactive
